Data as given in publication PMC5540273 (PLoS ONE, 2017).

Experiments:
Conditions in all cases: concentration: 1 μM, replicates: in singlicate; n = 1
MYLK = test system: MYLK
MYO3A = test system: MYO3A
MYO3B = test system: MYO3B
NDR1 = test system: T1, NDR1
T1 construct: gene STK38

NDR2 = test system: NDR2
NEK10 = test system: NEK10
NEK11 = test system: NEK11
NEK1 = test system: NEK1
NEK2 = test system: NEK2
NEK3 = test system: NEK3
NEK4 = test system: NEK4
NEK5 = test system: NEK5
NEK6 = test system: NEK6
NEK7 = test system: NEK7
NEK9 = test system: NEK9
NIK = test system: T2, NIK
T2 construct: gene MAP3K14

NIM1 = test system: T3, NIM1
T3 construct: gene MGC42105

NLK = test system: NLK
OSR1 = test system: T4, OSR1
T4 construct: gene OXSR1

PAK1 = test system: PAK1
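Note: KINOMEscan kinase panel screen.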

SMILES | %Inh (MYLK) | %Inh (MYO3A) | %Inh (MYO3B) | %Inh (NDR1) | %Inh (NDR2) | %Inh (NEK10) | %Inh (NEK11) | %Inh (NEK1) | %Inh (NEK2) | %Inh (NEK3) | %Inh (NEK4) | %Inh (NEK5) | %Inh (NEK6) | %Inh (NEK7) | %Inh (NEK9) | %Inh (NIK) | %Inh (NIM1) | %Inh (NLK) | %Inh (OSR1) | %Inh (PAK1)
COc1cccc(-n2cnc3c(N)ncnc32)c1 [SKF-97416] | 31% | 8% | 20% | 28% | 12% | 18% | 35% | 0% | 0% | 21% | 0% | 8% | 8% | 0% | 0% | 27% | 61% | 0% | 24% | 20%
OCCCNc1nccc(-c2c(-c3cccc(C(F)(F)F)c3)nn3cc(C(F)(F)F)ccc23)n1 [GW630813] | 10% | 43% | 0% | 9% | 18% | 0% | 5% | 0% | 0% | 0% | 0% | 5% | 0% | 0% | 1% | 0% | 0% | 92.7% | 0% | 0%
O=C(Nc1n[nH]c2nc(-c3ccccc3)c(Br)cc12)C1CC1 [SB-708998] | 7% | 0% | 13% | 18% | 0% | 4% | 0% | 0% | 15% | 0% | 3% | 2% | 0% | 0% | 3% | 31% | 9% | 33% | 11% | 10%
COc1cc(Nc2nccc(N3CCC(NC(=O)C4COc5ccccc5O4)C3)n2)cc(OC)c1OC (stereo not shown) [GSK1379761] | 13% | 46% | 0% | 27% | 40% | 0% | 64% | 39% | 11% | 42% | 7% | 97.3% | 21% | 49% | 37% | 42% | 28% | 5% | 2% | 0%
COC(=O)c1c(-c2ccccc2)c2cc(C)ccc2c(=O)n1Cc1ccccc1 | 0% | 0% | 0% | 0% | 0% | 0% | 0% | 0% | 0% | 24% | 0% | 0% | 0% | 0% | 0% | 100% | 0% | 0% | 0% | 24%
